# Source: PubChem (several laboratories)
# A selection: hits, their analogues and other compounds. The true share with any hit is near 27%.
# CYP2C9 act = CYP2C9 (human) activation; P11712; recombinant CYP2C9, luciferin-H conversion, luminescence; hits give high values; factor 1 = untreated enzyme, 0 = blocked; activation factor at 5 µM; actives 1.4% (n = 96,000);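 active = activation factor of 2 or more for CYP2C9 at a 5 µM dose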;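 note: 0 = sulfaphenazole-blocked wells and 1 = vehicle-only wells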
# Target sequence (P11712 whole entry, looked up): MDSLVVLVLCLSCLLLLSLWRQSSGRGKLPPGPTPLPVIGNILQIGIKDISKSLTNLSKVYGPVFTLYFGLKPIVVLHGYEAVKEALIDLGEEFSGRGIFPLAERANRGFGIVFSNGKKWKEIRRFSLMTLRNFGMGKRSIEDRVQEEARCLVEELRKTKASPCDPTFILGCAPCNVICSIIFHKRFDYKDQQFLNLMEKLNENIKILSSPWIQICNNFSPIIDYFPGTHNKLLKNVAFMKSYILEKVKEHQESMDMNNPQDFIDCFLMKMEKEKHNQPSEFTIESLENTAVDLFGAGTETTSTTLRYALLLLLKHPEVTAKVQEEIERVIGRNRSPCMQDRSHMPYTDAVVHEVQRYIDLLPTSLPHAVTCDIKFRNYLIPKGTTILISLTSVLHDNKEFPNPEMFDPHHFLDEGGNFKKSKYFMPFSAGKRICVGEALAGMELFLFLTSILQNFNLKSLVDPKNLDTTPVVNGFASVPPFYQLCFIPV
# sEH activator = activators of human soluble epoxide hydrolase; P34913; purified human sEH enzymatic activity, activator screen; activation, % at 2 µM; actives 0.04% (n = 91,000); AID 717; in the data active = activation above about 37%
# CYP2C19 act = cytochrome P450 2C19 (human) activation. recombinant CYP2C19, luciferin-H EGE luminescence; hits give high values; 0 = fully inhibited enzyme, 1 = untreated enzyme. activation factor at 5 µM. 96,000 tested, under 10 active. AID 1025;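 active = activation factor of at least 2 at 5 µM in the primary screen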;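 note: 0 = wells with 2.5 mM tranylcypromine and 1 = vehicle-only wells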
# sEH inh = inhibitors of human soluble epoxide hydrolase; P34913; recombinant human sEH enzymatic activity assay; inhibition, % at 2 µM; actives 0.34% (n = 91,000); in the data active = inhibition above about 80%
# CYP2C19 inh = human CYP2C19 inhibition | CYP2C19 Supersomes, luciferin-H EGE luminescence, 30 min | inhibition, % at 5 µM | actives 21% (n = 96,000);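 active = CYP2C19 inhibition above a set limit at 5 µM in the primary screen, cut at about 50% in these data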;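 note: plate controls were negative control wells for no effect and 2.5 mM tranylcypromine positive control for full effect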
# CYP2C9 inh = human CYP2C9 inhibition; P11712; CYP2C9 Supersomes, luciferin-H conversion, luminescence; inhibition, % at 5 µM; actives 20% (n = 96,000); AID 777;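 active = blocking of liver enzyme CYP2C9 beyond about 50% at 5 µM, limit read from the data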
# * = called active by the depositor; . = no result given.
SMILES,CYP2C9 act,sEH activator,CYP2C19 act,sEH inh,CYP2C19 inh,CYP2C9 inh
CCOC(=O)COc1cc(Br)c(C2NC(=O)NC(C)=C2C(C)=O)cc1OCC (stereo not given),0.6,16,0.8,-17,16,35
Cc1ccc(C)c(C(=O)N(Cc2nc(-c3ccc(Cl)cc3)no2)C(C)C)c1,0.1,-6,0.2,5,83*,88*
CCN1CCc2c(sc3c2c(NCc2ccco2)nc2nnnn23)C1,0.5,.,0.6,.,42,53*
CCc1nc(N2CCN(C(=O)c3ccco3)CC2)c2c3c(sc2n1)CCCC3,0.5,-11,0.8,14,24,49
CC(CCc1ccccc1)NC(=O)c1ccncc1 (stereo not given),0.1,22,0,-23,100*,94*
O=C(Nc1ccc2snnc2c1)N1CCSCC1,0.9,-49,0.5,51,48,14
O=C(NCC1CCCO1)C1CCCCN1S(=O)(=O)c1ccc(F)cc1 (stereo not given),1.1,.,1,.,2,-6
COc1ccc(OC)c(-c2csc(N(Cc3ccco3)C(=O)c3cccs3)n2)c1,0.2,2,0.2,-3,78*,85*
O=C(COc1ccccc1Cl)NC(=S)Nc1cccc(NC(=O)c2ccccc2Cl)c1,0.3,15,0.7,-15,26,67*
CCCCN1C2CCCC1CC(NC(=O)C1CCCCC1)C2 (stereo not given),.,-10,.,10,.,.
Cc1ccc(C)c(NC(=O)Cn2nnc(C(=O)Nc3c(C)cccc3C)c2N)c1,1,2,1,-4,2,0
CCc1nc(C)cn1S(=O)(=O)c1cc(Br)c(C)cc1OC,0.4,-6,0.4,8,61*,58*
COc1ccc(S(=O)(=O)NCCSCc2ccco2)cc1,0.6,4,0.1,-3,89*,36
Cc1ccc2cc(C#N)c(NCCNC(=O)C3CC3)nc2c1C,0.4,.,0.5,.,49,64*
Cc1cc(N2CCCC2=O)cc(C)c1CN1C(=O)c2ccccc2C1=O,.,-6,.,9,.,.
CC1=C(C)NC(=S)SC1,1.1,2,1.1,-2,-6,-9
CCCSc1nc(N2CCOCC2)c2c(c1C#N)CC(C)(C)SC2,0.3,-5,0.7,4,35,66*
Cc1ccc2c(c1)CC1(CN2C)C(=O)OC(C)(C)OC1=O,1.2,6,0.9,-4,9,-21
CCn1c(=O)cc(SCC(=O)N2CCN(c3ccccc3OC)CC2)c2ccccc21,2.3*,5,0.6,-7,43,-129
COc1cccc(C(=O)O/N=C(\N)c2ccc([N+](=O)[O-])cc2)c1,2*,22,0.9,-21,12,-96
Cc1ccc(-n2nnnc2SCC(=O)c2cc(C)n(-c3cc(C)on3)c2C)cc1,1.3,1,0.5,0,49,-25
COc1cc(C(=O)NCCc2nc3ccccc3n2C)cc(OC)c1OC,.,3,.,-3,.,.
COc1ccc(C(O)c2nccn2Cc2ccccc2)cc1 (stereo not given),0.9,-9,0.4,7,56*,7
C=CCOc1c(Cl)cc(CNc2ccc(C)c(Cl)c2)cc1OC,0.4,-10,0.6,12,38,57*
Cn1nc(C(F)(F)F)c(C#N)c1N1CCN(c2ccccc2F)CC1,0.8,-7,1.1,9,-9,21
SMILES,CYP2C9 act,sEH activator,CYP2C19 act,sEH inh,CYP2C19 inh,CYP2C9 inh
Cc1ccc2c(SCC(=O)NCc3ccco3)nc(-c3ccc(F)cc3)nc2c1,0.1,4,0.7,-5,28,89*
Cc1ccc2c(c1)-c1cc(C)nn1C(c1ccc3c(c1)OCO3)N2 (stereo not given),0.1,-6,0,4,96*,89*
Cc1ccc(C)c(SCC(=O)OCC(=O)c2ccco2)c1,1.2,12,1,-10,2,-16
Cc1nnc(Oc2ccccc2F)c2ccccc12,1.2,12,0.8,-12,23,-22
CCN(CCCn1c(SCC#N)nc2ccccc2c1=O)c1ccccc1,0.1,9,0.2,-9,77*,93*
Cc1ccc(NC(=O)c2c(-c3c(F)cccc3Cl)noc2C)cc1F,0.1,.,0.2,.,83*,92*
O=C(Cc1ccccc1)Nc1ccccc1N1CCN(c2ccccc2)CC1,0.9,-7,0.8,5,16,14
O=C(COc1ccccc1)Nc1nccs1,.,-6,.,8,.,.
CCCCOc1ccc(/C(O)=C2/C(=O)C(=O)N(CCCOC)C2c2ccncc2)cc1C (stereo not given),0.9,-4,1,1,-1,14
CC1(C(=O)Nc2nccs2)Cc2ccccc2C(=O)O1 (stereo not given),1,1,1,-7,-2,-1
CCC(=O)N(CCC(Cc1ccccc1)c1ccc2c(c1)OCO2)Cc1ccccc1F (stereo not given),0,0,0,1,96*,96*
Cc1nc(Oc2ccccc2)c2oc3ccccc3c2n1,0.8,-2,0.4,3,57*,20
CS(=O)(=O)c1ccc(Cl)c(S(=O)(=O)NCc2ccccc2)c1,1,5,0.8,-7,17,2
CCCCn1c(=O)c2c(c3ccccc31)OCC(=O)N2,1.1,.,0.9,.,6,-12
CCOc1nc(NC2CCCCC2)nc(NC(C)(C)C)n1,.,5,.,-2,.,.
Cc1sc2nc(CN3CCOCC3)nc(NS(=O)(=O)c3ccccc3)c2c1C,0.5,3,1.2,-4,-24,46
CCOC(=O)c1[nH]c2ccc(OC)cc2c1NC(=O)C(C)N1CCSCC1 (stereo not given),0.2,-2,0.2,2,81*,84*
Cc1ccc2nc(SCC(=O)Nc3c(C)n(C)n(-c4ccccc4)c3=O)[nH]c2c1,0.9,-11,1.1,10,-8,6
O=C(NCCc1cccc(F)c1)[C@@H]1CSC2c3ccccc3C(=O)N21 (stereo not given in full),0.7,4,0.8,-4,21,28
O=C(NCC1COc2ccccc2O1)c1ccccc1 (stereo not given),0.8,-13,0.1,11,95*,17
COc1ccc(-c2ocnc2C(=O)Nc2ccccc2N2CCCCC2)cc1,0.4,5,0.7,-5,33,57*
Cc1ccc(C(=O)OCC(=O)Nc2sccc2C(N)=O)cc1NC(=O)c1ccco1,0.1,10,0.8,-13,19,94*
Nc1cccc(-c2nc3ccc(N)cc3s2)c1,0.4,7,0.2,-7,80*,58*
